DT40 TDP1 CPT: DT40-hTDP1 cell growth loss with CPT | chicken DT40 Tdp1-/-;hTDP1 cells + 20 nM CPT, ATP luminescence, 48 h | 12% of 420,000 active | Potency, µM (top dose mostly 46.2 µM), most hits filed as inhibitors; note: nearly all actives have a fitted effect of over 55% in size
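Chicken DT40 Tdp1-/- cells stably complemented with human TDP1 were seeded at 400 cells/well in medium containing 20 nM camptothecin, exposed to pin-transferred compounds, and grown at 37 °C for at least 48 hr. Viability was read as ATP luminescence.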
KB-V1 MDR tox: kills drug-selected multidrug resistant KB-V1 cells; Potency, µM (titrated, usually from 46.1 µM), usual class: cytotoxic; KB-V1 MDR cells viability, CellTiter-Glo, 72 h; 3.4% of 400,000 active; note: nearly all actives have a fitted effect of over 60% in size
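KB-V1 cells (P-gp-expressing MDR subline of KB-3-1) in phenol-red-free DMEM with 10% FBS were exposed to library compounds over a concentration series for 72 h at 37 degrees C. Viability read by CellTiter-Glo luminescence; concentration-effect curves fitted after normalization.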
HT1080 IDH1KD tx: kills HT-1080 cells with IDH1 knockdown. AID 686971. HT-1080 IDH1 knockdown viability, ATP luminescence, 48 h. 2% of 360,000 active. Potency, µM (series often up to 46.1 µM), usual class: cytotoxic
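Luminescent ATP read-out (CellTiter-Glo, 10 min at room temperature) after 48 h compound exposure at 37 °C gave viability of IDH1-knockdown HT-1080 cells. Activity was normalised to DMSO and cell-free wells, then fitted as concentration-response curves.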
HT1080-NT tox: kills 2HG-producing HT-1080-NT fibrosarcoma cells; HT-1080-NT fibrosarcoma viability, CellTiter-Glo ATP luminescence, 48 h; Potency, µM (series often up to 46.1 µM), usual class: cytotoxic; 1.6% of 360,000 active; AID 686970;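 note: NT is the 2HG producing partner of a matched IDH1 knockdown line; nearly all actives have a fitted effect of over 55% in size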
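Toxicity toward the 2HG-producing NT line was scored as %Activity, normalised to DMSO and no-cell wells, from CellTiter-Glo luminescence after 48 hours' treatment.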
TDP1 cell noCPT: qHTS for Inhibitors of human tyrosyl-DNA phosphodiesterase 1 (TDP1): qHTS in cells in absence of CPT | DT40 Tdp1-/- hTDP1 cells, no CPT, ATP luminescence, 48 h | AID 686978, 2013 | Potency, µM (series often up to 46.2 µM), hits mostly inhibitors | 15% of 420,000 active; note: nearly all actives have a fitted effect of over 55% in size
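Luminescent ATP content (CellTiter-Glo) served as the growth readout. Knockout chicken DT40 cells expressing human TDP1 were exposed to compounds without camptothecin for a minimum 48 hr at 37 °C.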
KB-3-1 cytotox: kills parental KB-3-1 adenocarcinoma cells. AID 1347075. KB-3-1 viability, CellTiter-Glo ATP luminescence, 72 h. 1.4% of 400,000 active. Potency, µM (highest dose often 46.1 µM), most hits filed as cytotoxic; note: nearly all actives have a fitted effect of over 60% in size
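Using CellTiter-Glo luminescence, growth of non-resistant KB-3-1 adenocarcinoma cells is assessed 72 h after pin-tool compound addition at 37 °C. Normalized responses across the concentration series yield fitted curves.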
A number is an active result; n = inactive; u = inconclusive; x = not tested or not shown; ! = not active in a repeat. A selection: hits, their analogues and other compounds. The true share with any hit is near 19%. Calls come from the whole dose curve; as a rule, active = well fitted curve in the direction sought with a large enough effect; inconclusive = small, poorly fitted or top-dose-only effect, or another doubt; inactive = no such curve, though single readings can be large; an effect the other way counts as inactive or inconclusive.

SMILES | DT40 TDP1 CPT | KB-V1 MDR tox | HT1080 IDH1KD tx | HT1080-NT tox | TDP1 cell noCPT | KB-3-1 cytotox
O=[N+]([O-])c1cccc(-c2ccc(SCc3ccccn3)nn2)c1 | u | u | n | u | 26µM | u
CC(=O)c1ccc(S(=O)(=O)N2CCN(C(=O)c3cccc(S(=O)(=O)N4CC(C)OC(C)C4)c3)CC2)cc1 (stereo not drawn) | n | u | n | n | n | n
C[C@@H](NC(=O)CN(c1ccccc1)S(=O)(=O)N(C)C)c1ccccc1 | x | n | x | x | x | n
CNc1ncnc2c1ncn2[C@H]1CN(Cc2cccnc2)C[C@@H](CO)O1 | n | n | n | n | n | n
CCOc1ccc(C2c3c(oc4ccccc4c3=O)C(=O)N2Cc2ccc3c(c2)OCO3)cc1 (stereo not drawn) | n | n | x | x | n | n
Cc1cccc(COc2ncnc3nc[nH]c23)c1 | u | n | n | n | 13µM | n
CC(C)(C)c1ccc(C(=O)NC(=S)NNC(=O)c2cccs2)cc1 | 23µM | u | u | u | 13µM | 2.6µM
CCOC(=O)c1cccc(NC(=O)CCCn2c(C)c3cnn(-c4ccccc4)c(=O)c3c2C)c1 | 18.4µM | n | x | x | 16.4µM | n
CN(C)S(=O)(=O)c1cccc(C(=O)Nc2ccccc2Cl)c1 | n | 16µM | n | n | n | n
O=C1C(=O)c2ncccc2-c2cccnc21 | 5.96µM | x | x | x | 5.31µM | x
Cc1cc(C(=O)CSc2nc(N)cc(N)n2)c(C)n1CC1CCCO1 (stereo not drawn) | u | n | n | u | u | n
CCOC(Cn1c(SCc2cc(C(C)=O)ccc2OC)nc2ccccc2c1=O)OCC | n | n | n | n | n | n
COc1ccc(-c2c3c(=O)n(C)c(=O)n(C)c3cn2-c2ccccc2)cc1 | 26µM | n | n | n | 13µM | n
CC(=O)C1=CCC(c2ccc(Cl)cc2)N(S(=O)(=O)c2ccc(C)cc2)C1 (stereo not drawn) | u | u | n | n | 16.4µM | n
CC(Oc1ccc(Cl)cc1)C(=O)NCCN1C(=O)S/C(=C\c2cccnc2)C1=O (stereo not drawn) | 21µM | u | n | n | 18µM | n
Cc1ccc(-c2nc(N)sc2-c2ccc(C)cc2)cc1 | u | u | u | u | 16µM | u
Cc1cc(C)c(C)c(S(=O)(=O)Nc2ccccc2C(=O)NCCCn2ccnc2)c1C | 4.6µM | n | u | u | 5.8µM | n
CCN1C(=O)CSc2ccc(C(=O)NC3CCCCC3)cc21 | 35µM | n | n | n | 20µM | n
COc1ccccc1NC(=O)C1=C(C)Nc2nc3ccccc3n2C1c1ccccc1Cl (stereo not drawn) | 14.6µM | u | x | x | u | n
CCc1ccc(/C=C2\Oc3cc(OC(=O)N4CCOCC4)ccc3C2=O)cc1 | u | 21µM | n | n | 15µM | u
O=C1CCC(CCC(=O)N2CCCC(C(=O)c3ccc4c5c(cccc35)CC4)C2)=NN1 (stereo not drawn) | u | n | n | n | n | n
COC(=O)[C@]12CCCCC=C1N(CCc1ccc(OC)c(OC)c1)C(=O)[C@H](CC(=O)N1CCOCC1)C2 | n | n | n | n | n | n
Cc1cc(S(=O)(=O)Nc2cccc(Cl)c2)c(C)s1 | n | n | n | n | n | n
Fc1ccc(Nc2nc(N3CCOCC3)nc(N3CCOCC3)n2)cc1Cl | u | n | n | n | n | n
CCc1cccc(NC(=O)CSc2nc3ccccc3nc2N2CCCCC2)c1 | 12µM | x | x | x | 16µM | x
SMILES | DT40 TDP1 CPT | KB-V1 MDR tox | HT1080 IDH1KD tx | HT1080-NT tox | TDP1 cell noCPT | KB-3-1 cytotox
CCOc1ccccc1NC(=O)COC(=O)CN1C(=O)NC(C)(C)C1=O | n | n | n | n | n | n
CC1CCCCN1S(=O)(=O)c1ccccc1[N+](=O)[O-] (stereo not drawn) | n | u | n | n | n | n
Cc1ccc(-n2c3nc(=O)[nH]c(=O)c-3cc3cc([N+](=O)[O-])ccc32)cc1 | 5.8µM | u | u | u | 5.17µM | u
CC(=O)OC(C[N+]1(C)CCCCCC1)c1ccccc1 (stereo not drawn) | n | n | n | n | n | n
CCCc1cc(=O)n2nc(N3CCC(C(=O)N4CCN(c5cccc(OC)c5)CC4)CC3)sc2n1 | 12µM | n | n | n | 5.8µM | n
COc1ccccc1NC(=O)COC(=O)c1cc([N+](=O)[O-])ccc1N1CCCC1 | u | n | n | n | u | n
CCN(CC)c1ccc(NC(=O)c2cccn2-c2nnc(N3CCCCC3)s2)c(C)c1 | 5.2µM | n | x | x | 5.8µM | n
C[C@@H]1CN([C@H](C)CO)S(=O)(=O)c2ccc(C3=CCCCC3)cc2O[C@H]1CN(C)C(=O)Cc1cccnc1 | u | n | n | n | 26µM | n
O=C(NC(=S)Nc1ccc(F)c(Cl)c1)C1CC1 | n | n | n | n | n | n
Cc1cc(C(=O)CCC(=O)N(C)CC(=O)Nc2c(Cl)cccc2Cl)c(C)s1 | n | u | n | n | 12µM | n
CN(C(=O)COC(=O)CCC(=O)c1ccccc1)c1c(N)n(Cc2ccccc2)c(=O)[nH]c1=O | n | n | n | n | n | n
COC(=O)c1c(-c2cccc(C)c2)csc1NC(=O)C1CCCO1 (stereo not drawn) | u | u | n | n | 18µM | n
COc1ccc(CCNC(=O)CCn2c(=O)c3ccccc3n(Cc3ccccc3)c2=O)cc1OC | u | n | x | x | 18µM | n
Cc1cc(-c2ccnc(-n3ncc(C(=O)NCC4CCCN(C)C4)c3C3CC3)n2)c(C)s1 (stereo not drawn) | n | x | x | x | n | x
O=C(NCCc1cccs1)c1ccc(Cn2c(SCc3ccc(F)cc3)nc3cccnc32)cc1 | u | n | x | x | 20.6µM | n
Fc1ccc(NC(=S)NC2CC3CCCC(C2)N3Cc2cccs2)cc1 (stereo not drawn) | n | n | n | n | n | n
COc1ccc(CNC(=O)C2(CC3CC(c4ccccc4)=NO3)CCN(C(=O)CCCCCBr)CC2)cc1 (stereo not drawn) | 9.2µM | n | n | n | u | n
C/C(=N/NC(=O)c1ccncc1)c1ccc(NC(=O)c2ccc(Cl)cc2Cl)cc1 | n | u | n | n | n | u
CCOC(=O)c1[nH]c(C)c(CCC(=O)NCc2ccc(N(C)C)cc2)c1C | n | n | x | x | n | n
CCOC(=O)c1c(C)[nH]c(N=Nc2ccccc2Cl)c1C | u | n | n | n | u | n
COc1cccc(CC(=O)NCC2Cc3cc(Cl)cc(-c4ncccn4)c3O2)c1 (stereo not drawn) | u | x | x | x | n | x
Cc1nnc(NC(=O)C2CC(=O)N(c3ccc4c(c3)OCCO4)C2)s1 (stereo not drawn) | n | u | n | n | n | n
COCCn1c(=O)cnc2cnc(Oc3cccc(Cl)c3)nc21 | n | x | x | x | n | x
Cc1csc2ncnc(NC3CCN(Cc4ccccc4)CC3)c12 | 1µM | u | u | n | 0.65µM | n

Bioassay records (PubChem)
